Out of some 220,000 compounds screened, about 150 (0.068%) were called active.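 How the source made its calls: active means activation, meaning protection from cell death, of at least 50% relative to plate controls; inactive means activation below 50%.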 For the sample, actives were picked, then their nearest neighbours and some compounds at random.

A short description of this test: rescue of FADD-deficient Jurkat cells from TNF-alpha death – single concentration, primary screen (AID 463075).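 Further: necroptosis triggered by 40 ng/mL TNF-alpha added together with compound.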 Particulars: Jurkat FADD-/- TNF necroptosis rescue, ATP luminescence, 24 h; at 10 µM; stronger effect = higher value; 0 = TNF only, 100 = no-TNF cells.
On to `O=C(N/N=C1\CCSC1)c1cc(Cl)ccc1O`, for which the activation (protection from cell death) is -0.00524% (inactive). Regarding `O=c1ccnc(Nc2ccc(Cl)cc2)[nH]1`, the activation (protection from cell death) was 2.1% (inactive). For `COC(=O)CCNC(=O)c1ccc2[nH]c(C)c(C)c2c1`, the activation (protection from cell death) is -0.237% (inactive). With `FC(F)(F)c1cc(C(F)(F)F)c2ccc(N3CCN(c4ccccc4)CC3)nc2n1` the figure was -0.212% (inactive). As to `CNC(=O)c1c(NC(NC(=O)c2ccco2)C(=O)c2ccc(Cl)cc2)sc2c1CCCC2` (stereo unspecified), the activation (protection from cell death) is 0.421% (inactive). `CCC(C)n1c(-c2cc(OC)c(OC)c(OC)c2)nc2nc3ccccc3nc21` (stereo unspecified): the activation (protection from cell death) is -16.6% (inactive). Under `Cn1c(S(=O)(=O)O)nc2ccccc21` stands 1.18% (inactive).

For the compound `C/C(CCc1ccccc1)=N\NC(=O)c1ccc(CN2CCOCC2)cc1`, the activation (protection from cell death) was 0.488% (inactive). Turning to `Cc1ccc(C2NC(=S)NC3=C2N2CCC3CC2)cc1` (stereo unspecified), the activation (protection from cell death) is 1.6% (inactive). Take `c1ccc(C2c3[nH]c4ccccc4c3CCN2Cc2cccn2-c2cccnc2)nc1` (stereo unspecified): the activation (protection from cell death) was -0.81% (inactive).

As for `C=C(C)COc1ccc(-c2nc(N)ncc2-c2ccccc2OC)c(O)c1`, the activation (protection from cell death) was 1.21% (inactive). With `CCOC(=O)/C=c1\s/c(=C\c2ccc(C#N)cc2)c(=O)n1CC(=O)Nc1cccc(C)c1C` the figure was 0.5% (inactive); with `Cc1nn(C)c(C)c1S(=O)(=O)N1CCC(CO)(Cc2ccc(Cl)cc2)CC1`, -0.682% (inactive); with `COc1cc(C=O)ccc1Oc1nnnn1-c1ccccc1`, -3.04% (inactive). As for `O=C(c1cccnc1)N(c1cc2sc(=O)oc2c2ccccc12)S(=O)(=O)c1ccccc1`, the activation (protection from cell death) is -6.46% (inactive). With `COC(=O)c1ccc(Cc2ccccc2)o1` the figure was 55.2% (active).

For `CN(C(=O)COc1ncnc2c1cnn2-c1ccccc1)C1CCCCC1`, the activation (protection from cell death) was -0.83% (inactive). With `COC(=O)C1CCN(CC(N)=O)CC1`, the activation (protection from cell death) was 1.78% (inactive).

On to `CS(=O)(=O)c1ccc2nc(NC(=O)c3ccc(N4CCCC4=O)cc3)sc2c1`, for which the activation (protection from cell death) is -0.943% (inactive). Under `O=C(Nc1ccn(Cc2ccccc2F)n1)c1ccc(COc2ccc(Cl)cc2Cl)o1` stands -6.7% (inactive); under `COc1ccc(OC)c(-c2c(=O)n(OCc3ccccc3Br)c3ccccc3[n+]2[O-])c1`, 0.8% (inactive); under `COc1ccc(N(CC(=O)NC2CCCCC2)S(=O)(=O)c2c(C)[nH]c(=O)[nH]c2=O)cc1`, -0.527% (inactive).

As to `Cc1c(CN2CCCCC2)c(O)n(CCO)c(=O)c1C#N`, the activation (protection from cell death) is -0.121% (inactive).

Regarding `Cc1ccc(C(=O)/C=C/Nc2ccc(S(=O)(=O)Nc3onc(C)c3C)cc2)cc1`, the activation (protection from cell death) was 1.49% (inactive).

Turning to `COc1ccc(CCN2C(=O)CC(N3CCC(C(N)=O)CC3)C2=O)cc1OC` (stereo unspecified), the activation (protection from cell death) was 1.77% (inactive). Under `COc1cc(OC)cc(C(=O)NC2CCN(C(=O)N3c4ccccc4Sc4ccccc43)CC2)c1` stands -2.58% (inactive); under `CCOc1ccccc1NC(=O)C12CC3CC(C1)CC(c1ccc(C)cc1)(C3)C2`, -1.89% (inactive). For `O=C(O)c1n[nH]nc1-c1ccccc1`, the activation (protection from cell death) is -0.36% (inactive). With `CCOc1cc(CNCCN(C)C)c(Cl)cc1OCC(=O)NCCc1ccccc1` the figure was -1.03% (inactive). Under `CCOC(=O)c1c(N)sc2c1CCCC2=O` stands -2.66% (inactive). With `Cc1cccc(C(=O)N2CCc3c([nH]c4ccccc34)C2CC(C)C)n1` (stereo unspecified) the figure was 1.18% (inactive). With `CCCOc1ccc(Cc2c(Cl)nc(SC)nc2NC)cc1`, the activation (protection from cell death) was -4.22% (inactive). With `O=C(Nc1ccc(F)cc1)c1cc2c(s1)CCCC2` the figure was -1.43% (inactive).

For the compound `Cc1cc([N+](=O)[O-])nn1Cc1ccc(F)cc1`, the activation (protection from cell death) is 76.6% (active). With `Cc1nnc(Nc2ccccc2F)s1`, the activation (protection from cell death) was 0.78% (inactive). With `Nc1c(-c2cccc(Cl)c2)cnn1-c1cccc([N+](=O)[O-])c1` the figure was -1.25% (inactive); with `O=C(CC1C(=O)NCCN1Cc1ccc(-c2ccccc2)cc1)NCc1ccncc1` (stereo unspecified), 0.134% (inactive); with `CCOC(=O)c1cc(Sc2ccccc2N)cc(C(=O)OCC)n1`, 0.0548% (inactive).

As to `Cc1c([N+](=O)[O-])c(N)nn1C`, the activation (protection from cell death) is 0.221% (inactive).

As to `O=C(CCCOc1ccc(Cl)cc1Cl)NNC(=O)C1CCC1`, the activation (protection from cell death) is 3.99% (inactive). As for `O=C(Cc1c(F)cccc1Cl)Nc1ccc(-n2cnnn2)cc1`, the activation (protection from cell death) is 0.184% (inactive). `c1ccc(-c2csc(N3CCc4ccccc4C3)n2)cc1`: the activation (protection from cell death) was -3.03% (inactive). Under `O=C(CS(=O)(=O)c1ccc(C(F)(F)F)cn1)NNC(=O)c1ccccc1` stands -0.488% (inactive); under `O=C(CSc1nnc(-c2ccncc2)o1)NCc1ccc(Cl)cc1`, 3.12% (inactive).

For the compound `CC(C)CCN1C(=O)c2ccc(C(=O)Nc3cccc(S(N)(=O)=O)c3)cc2C1=O`, the activation (protection from cell death) is -1.31% (inactive). For `CCOC(=O)C1=C(CC)Nc2ccccc2N=C1NC(=O)c1cccc(S(=O)(=O)N2CCCC2)c1`, the activation (protection from cell death) is -3.1% (inactive).

In the case of `CCn1c2ccccc2c2cc(CC(N)=O)ccc21`, the activation (protection from cell death) is -1.12% (inactive).

As for `Cc1ccc(S(=O)(=O)N(C)C)cc1NC(=O)COC(=O)c1c(C)noc1C`, the activation (protection from cell death) is 0.89% (inactive). With `O=C(Nc1ccn(Cc2ccccc2)n1)c1cccc(F)c1`, the activation (protection from cell death) is 3.16% (inactive).

Take `CN(C)CCNC(=O)/C(=C/c1cccc([N+](=O)[O-])c1)NC(=O)c1ccccc1`: the activation (protection from cell death) is 2.51% (inactive). Under `Clc1ccc(-c2cc(C3CCNCC3)[nH]n2)c(Cl)c1` stands 4.13% (inactive); under `COc1ccc(NC(=O)c2sccc2SCC#N)cc1`, -2.27% (inactive).

Consider `Cc1n[nH]c(=O)nc1N/N=C/c1cccs1`, for which the activation (protection from cell death) is -6.4% (inactive). With `O=C(NC(=O)N1CCSCC1)c1c(Cl)cccc1Cl`, the activation (protection from cell death) was 3.73% (inactive).

In the case of `CCN=c1sc(C(=O)Nc2ccccc2)c(C)n1CC`, the activation (protection from cell death) is 1.57% (inactive).

In the case of `O=C(NCCCCCCCCCNC(=O)C(F)(F)F)C(F)(F)F`, the activation (protection from cell death) was -0.812% (inactive). Under `COc1ccc(/C=C/C(=O)c2cc(Br)ccc(=O)c2O)cc1` stands -1.56% (inactive).

As for `OCC1(CCc2ccccc2)CCN(Cc2ccc3nsnc3c2)CC1`, the activation (protection from cell death) was 1.53% (inactive). Under `CC(C)(C)c1ccc(/C=C2\SC(=O)N=C2N)cc1` stands 2.08% (inactive). Take `Cc1cccc(N=Nc2c(O)[nH]c3ccc(F)cc23)c1`: the activation (protection from cell death) was 1.19% (inactive). For `O=C1OCC2=C1C(c1ccccc1)CC(=O)N2c1cccc(F)c1` (stereo unspecified), the activation (protection from cell death) was -0.757% (inactive). In the case of `Cc1ccc(S(=O)(=O)/N=C(/NC(=S)Nc2c(C)n(C)n(-c3ccccc3)c2=O)c2ccccc2)cc1`, the activation (protection from cell death) is 0.616% (inactive). Under `N#Cc1c(-c2ccc(Cl)cc2)c2c([nH]c1=S)CCCC2` stands -2.48% (inactive); under `CCc1cccc(CC)c1NC(=O)COc1ccccc1C(=O)c1cc(C#N)c(=O)n(C2CCCCC2)c1`, 1.06% (inactive); under `CCNc1ccc(C(=O)OCC(=O)N2c3ccccc3NC(=O)C2(C)C)cc1[N+](=O)[O-]`, 1.58% (inactive). With `COc1ccc(S(=O)(=O)N2CCN(C(=O)c3cc(C)oc3C)CC2)cc1` the figure was 2.28% (inactive).

Regarding `CCN(CC)CCNC(=O)c1ccc(NC(=O)c2c(F)cccc2Cl)cc1`, the activation (protection from cell death) was -0.132% (inactive). With `COc1ccc(OCc2cn3c(C)cc(C)nc3n2)cc1` the figure was 1.17% (inactive); with `Cc1nnsc1C(=O)NCc1c(F)cccc1Cl`, 72.6% (active). On to `O=C1CC(c2ccccc2)C(=O)N1c1cccc(O)c1` (stereo unspecified), for which the activation (protection from cell death) is 52% (active).

In the case of `Cc1cc([N+](=O)[O-])nn1CC(=O)Nc1ccc(Cc2ccncc2)cc1`, the activation (protection from cell death) was 3.27% (inactive).

`CCN1C(=O)/C(=C2/Sc3ccc(OC)cc3N2C)SC1=Nc1ccc(C)cc1`: the activation (protection from cell death) is -1.29% (inactive). Under `CCOC(=O)c1c(CC(C)C)csc1/N=C/C1=C(O)CCCC1=O` stands 2.28% (inactive); under `CN(C)/C=C/C(=O)c1cnc2sccn2c1=O`, -0.24% (inactive). As to `COc1ccc(NC(=O)C2=C(C)NC(=O)NC2c2ccccc2[N+](=O)[O-])cc1` (stereo unspecified), the activation (protection from cell death) was 0.73% (inactive). Under `Cc1cc(=O)oc2cc(OCC3CC(c4ccccc4Cl)=NO3)ccc12` (stereo unspecified) stands -15.7% (inactive); under `N#CC1(NC(=O)COc2ccc3oc4ccccc4c3c2)CCCCC1`, 1.8% (inactive). For the compound `CN(C)c1ccc(-n2cccc2/C=N/n2cnnc2)cc1`, the activation (protection from cell death) is 1.75% (inactive).

Consider `COc1ccc(-c2ccc(CCC(=O)O)n2-c2ccc(O)cc2)cc1`, for which the activation (protection from cell death) is 0.347% (inactive). Under `CN(C(=O)CSc1nc(C2CC2)nc2ccccc12)c1nc(-c2ccccc2)cs1` stands 0.753% (inactive); under `CCn1c2ccccc2c2cc(NC(=O)C/C(C)=N/NC(=O)c3ccccc3N)ccc21`, -9.27% (inactive); under `C=C(Cl)COC(=O)C1C2C=CC(C2)C1C(=O)O` (stereo unspecified), -1.48% (inactive).

Take `COC(=O)c1ccc(CSc2ccccc2C)o1`: the activation (protection from cell death) was 6.63% (inactive). Under `CCc1ccc(C2C(C#N)=C(N)N(N3CCOCC3)C3=C2C(=O)CC(C)(C)C3)s1` (stereo unspecified) stands 0.137% (inactive); under `Cc1nc(N2CCOCC2)sc1C(=O)NN`, 0.605% (inactive).

With `COc1ccc(-n2c(C)nn(CC3CC3)c2=O)cc1`, the activation (protection from cell death) was 68.3% (active). Regarding `COc1cccc(C2c3[nH]c4ccccc4c3CCN2Cc2cccc(C)n2)c1` (stereo unspecified), the activation (protection from cell death) was 0.616% (inactive). In the case of `COc1ccc(C(=S)Nc2ccccc2)cc1`, the activation (protection from cell death) is -4.07% (inactive). `COc1ccc(NC(=S)N2N=CCC2c2ccccc2)cc1` (stereo unspecified): the activation (protection from cell death) is 87.5% (active).

Take `O=C(Nn1cnc2ccccc2c1=O)c1ccc([N+](=O)[O-])cc1Cl`: the activation (protection from cell death) is -1.3% (inactive). Regarding `CC(C)CNC(=O)C(=O)NCc1ccccc1`, the activation (protection from cell death) was 1.96% (inactive). As to `Cc1ccc(NC(=O)c2cccs2)cc1S(=O)(=O)N(C)C`, the activation (protection from cell death) is 1.75% (inactive). With `CCn1cc(C(=O)Nc2cc(C)ccc2C)c(=O)c2ccc(C)nc21` the figure was 0.491% (inactive). On to `CCOC(=O)C(=O)C1C(=O)Nc2ccccc21` (stereo unspecified), for which the activation (protection from cell death) is -0.27% (inactive).

Consider `COCCCNC(=O)C1CCC(CNS(=O)(=O)c2ccc(OC)cc2)CC1` (stereo unspecified), for which the activation (protection from cell death) was 1.04% (inactive). In the case of `COc1cccc(CC(=O)N2CCCC(CCC(=O)N3CCN(c4ccccn4)CC3)C2)c1` (stereo unspecified), the activation (protection from cell death) is 2.68% (inactive).

Source of the values: PubChem BioAssay AID463075 (University of Pittsburgh Molecular Library Screening Center, 2010).
